From ChEMBL document CHEMBL4513216, “Probing the Open Global Health Chemical Diversity Library for Multistage-Active Starting Points for Next-Generation Antimalarials” (ACS Infect Dis, 2020)
Screen size: about 69,000 compounds; about 8,600 (12%) showed an effect of 50% or more. This is one part of a sample in which strong results are shown more often than they occur.

System: Plasmodium berghei
Assay: Screen against P. berghei liver stage (PbLuc), transformed with Luciferase, at 10uM
Assay type: functional, HepG2
Details: tested at 10 uM

SMILES	INHIBITION [%]
CCC(CCNCc1cnc(C2CCC2)s1)N1CCCC1=O (stereo unspecified)	53.4
Cc1sc2ncc(-c3ccnc(NC4CCN(C)CC4)n3)c(=O)n2c1C	24.8
COCCN1CC[C@@H]2O[C@@H](COCC(=O)N3CCCC3)CC[C@@H]21	-23.2
CCCS(=O)(=O)N1C[C@@H]2C[C@H](C(=O)N(C)C)[C@H](C1)O2	49.7
COc1ccc(F)cc1C(=O)N(C)[C@@H]1CC[C@@H](O)[C@@H]1O	-42
O=C(COC[C@]12COC[C@H]1CN(C1CCC1)C2)N1CCCC1	60.2
CCN(CC)C(=O)c1nc2c(s1)CCN(Cc1cccc(OC)c1)CC2	66.8
Cc1ccc2c(c1)C1(CCNCC1)CC2NC1CC1 (stereo unspecified)	67.5
Cc1cc(C)n(C2CCCN(C(=O)c3cn4cccnc4n3)C2)n1 (stereo unspecified)	31.9
CCN1C[C@H]2C3(CCN(S(=O)(=O)CC)CC3)CC[C@@]2(C(=O)N(C)C)C1	13.7
CCn1nc(C)c(NC(=O)c2nnn(Cc3ccccc3)c2OC)c1C	27.5
NC(=O)COc1ccc(CNCc2ccc(Cl)c(F)c2)cc1	0.426
CN(C)CCCn1ccnc1C1CCCN(c2ncc(Cl)cc2F)C1 (stereo unspecified)	17.5
CN(C)C(=O)N[C@@H]1CN(C2CCOCC2)[C@@H]2CCCO[C@@H]21	20.1
Cc1nc(C(=O)N2CCCC(c3cc(C(F)(F)F)[nH]n3)C2)c[nH]1 (stereo unspecified)	33.8
O=C(Cc1cccc(F)c1)N1C[C@H]2CN(Cc3cccnc3)C[C@H]2C1	0.112
N#Cc1ccccc1CN1C[C@H]2CC[C@@H](C1)N(Cc1cscn1)C2=O	6.8
COCCn1cnc2ccc(NC(=O)c3ccc(OC)cc3)cc2c1=O	-13.6
COc1ccc(-c2cc[nH]n2)cc1CNC1CCCC1	72.1
CNC(=O)NC(=O)CN1CCC(c2c[nH]c3ccc(OC)cc23)CC1	15.1
Cc1nc(N[C@H]2COC[C@@H]2N2CCCCC2)c2c(C)nn(C)c2n1	24.8

SMILES	INHIBITION [%]
C[C@@H]1CN(CC(C)(C)N2CCCCC2)CC[C@@]1(O)C1CC1	71.3
COCCc1noc(CN2CCCCC2Cn2cccn2)n1 (stereo unspecified)	-2.33
COCCN1CC(c2cc(O)nc(NC(C)C)n2)CC1=O (stereo unspecified)	-17.7
Cc1nc(C2(O)CCCNCC2)sc1CCOc1ccccc1F (stereo unspecified)	0.301
CCN1CCN(C(=O)c2scnc2C)CC1	26.4
CCCN(CCC)c1ncc(S(=O)(=O)c2ccc(C)cc2)c(N)n1	20.4
Fc1ccc(CN2C[C@@H](OCc3ccccn3)[C@H]3COC[C@H]32)cc1	43.9
Cc1cc(CNc2ccnn2CC(C)C)ccc1-n1cncn1	89.7
O=C(CCOc1ccc(Cl)cc1)N1CCN(c2cnccn2)CC1	3.19
CN(C)c1ccc(CC2CCCN(c3cnccn3)C2)nn1 (stereo unspecified)	-14.2
COCC(=O)N1CCCC1c1cccc(Nc2ncc(C)s2)n1 (stereo unspecified)	42.4
COCCNC(=O)C[C@@H]1COC[C@H]2CN(CC3CCOCC3)C[C@@H]12	36.7
COc1c(CNCc2cccnc2N2CCCCC2)c(C)nn1C	-91.6
CNC(=O)c1cc2c(nc1NCC1CC1)CCN(c1ccncn1)CC2	32.4
CC(C)NC(=O)[C@H]1C[C@@H]2[C@@H](C1)OCCN2Cc1ccco1	7.24
Cc1nc(N2C[C@@H](CN3CCCN(C)CC3)[C@@H](CO)C2)c2sccc2n1	26.6
Cc1cccnc1C(=O)N1CCC(Cc2cnc3[nH]ccc3c2)CC1	44.8
CC(C)Nc1nc2c(c(NC3CC3)n1)CCN(Cc1nccn1C)CC2	60.3
CC(C)(C)c1ccc(C2(C(=O)NCCCS(C)(=O)=O)CC2)cc1	43.5
CC1=N[C@@]2(CC[C@@H]3CN(Cc4cccc(Cl)c4)C[C@@H]32)C(=O)N1CC1CC1	14.9
CNC(=O)c1nc(CC(=O)Nc2ccc3cc[nH]c3c2)no1	30.5

SMILES	INHIBITION [%]
O=C(NC1CCCc2c1[nH]c1ccc(F)cc21)c1n[nH]c2c1CCCC2 (stereo unspecified)	-8.99
CC(=O)N1CCCC1c1nccnc1NCc1cccnc1 (stereo unspecified)	-9.51
CCNCc1ccc(OCc2ccc3c(c2)OCCO3)cc1	67.3
CC(C)CC(C)NC1CCN(c2ccc(-c3cscn3)cc2)CC1 (stereo unspecified)	45.2
COc1cccc(OCC2CCCN(c3cc(C(N)=O)ccn3)C2)c1 (stereo unspecified)	40.7
Cc1ccccc1-c1cc(C(=O)N2CCCC(n3ccnc3C)C2)[nH]n1 (stereo unspecified)	66.7
COc1ccc(CN(CC2CCCO2)c2nc3c(s2)c(C)nn3C)cc1 (stereo unspecified)	87.1
CC(CC(=O)Nc1ncn(CC(=O)NCc2ccccc2)n1)C1CC1 (stereo unspecified)	38.8
Cc1noc(C)c1C(=O)NCc1ccnc(OCC(F)(F)F)c1	63.6
CNS(=O)(=O)Cc1ccc(CNC(=O)Nc2cn[nH]c2)cc1	27.9
CC(C)CN1C[C@@H]2CN(C(=O)[C@H]3CCCO3)C[C@@H]2C1=O	17.4
CSCCN1C(=O)CC(C)(c2ccc(Br)cc2)C1=O (stereo unspecified)	42.1
COCCNc1cc(-c2ccccc2S(N)(=O)=O)c2cc[nH]c2n1	23
Cc1n[nH]c(=O)c(C(=O)N2CCN(CCc3cccs3)CC2)c1C	-36.1
COc1ccc(-n2ncc(C(C)NC3CCOCC3)c2C)cc1 (stereo unspecified)	23.7
Cc1cc(C(N)=O)ccc1NC(=O)c1nc(N2CCCCC2)ncc1Cl	49.3
O=C(O)COc1ccc(Cl)cc1CN1CCC2(CCNCC2)CC1	5.46
O=C(c1cccnc1)N1CCc2c(COCC3CC3)cncc2C1	-5.05
O=C(COc1ccccc1NCc1ccoc1)N1CCOCC1	-5.22
